Measured values from PubChem BioAssay (EPA / NIEHS).
Where “and” joins values, the source holds several entries; their conditions need not be identical. Identical values can stand only once. Results filed as inconclusive are left out. Calls of active or inactive are those of the source. Rule for the calls, unless noted: active = hit-call score of the fitted dose curve at least 0.9, where 1 is the maximum; inconclusive = response in the unintended direction; inactive = score below 0.9.

Test system: frog Estrogen Receptor (ER2), gene 100174814
Test: ATG_frER2_XSP2: Attagene TRANS-FACTORIAL Multi-Species (XSP2) HepG2 Assay for frog Estrogen Receptor (ER2) (AID 2283828)
Summary of the method: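 Cells were transfected with reporter constructs under GAL4-UAS control, dosed with chemicals for 24 h, then lysed for RNA; the frog ER2-driven reporter mRNA was quantified by capillary electrophoresis of labeled PCR fragments, with activity fitted upward from DMSO.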

| SMILES | outcome | AC50 |
| --- | --- | --- |
| CC(=O)O[C@]1(C(C)=O)CC[C@H]2[C@@H]3C=C(Cl)C4=CC(=O)[C@@H]5C[C@@H]5[C@]4(C)[C@H]3CC[C@@]21C | inactive | – |
| CCN(CC)CCOc1ccc(C(=C(Cl)c2ccccc2)c2ccccc2)cc1 | inactive | – |
| CC(=O)[C@@]1(O)CC[C@H]2[C@@H]3CCC4=CC(=O)CC[C@]4(C)[C@H]3CC[C@@]21C | – | 124 µM (active) and 100 µM (active) |

Target: mouse Peroxisome Proliferator-activated Receptor gamma (PPARg), Pparg (gene 19016) (UniProt P37238)
Test: ATG_mPPARg_XSP2: Attagene TRANS-FACTORIAL Multi-Species (XSP2) HepG2 Assay for mouse Peroxisome Proliferator-activated Receptor gamma (PPARg) (AID 2283830);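 note: hits are gains in reporter mRNA above DMSO so AC50 marks activation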
Summary of the method: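 Multiplexed TRANS reporter readout: after 24 h chemical exposure of transfected HepG2 cells (with 3 nM 6-alpha-fluorotestosterone, 1.5 nM norgestrel present), RNA reverse-transcribed, amplified, 6-FAM-labelled and resolved by capillary electrophoresis; mouse PPARg-Gal4 induction scored against DMSO.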

mouse Peroxisome Proliferator-activated Receptor gamma (PPARg), Pparg (gene 19016), sequence (P37238 whole entry, looked up): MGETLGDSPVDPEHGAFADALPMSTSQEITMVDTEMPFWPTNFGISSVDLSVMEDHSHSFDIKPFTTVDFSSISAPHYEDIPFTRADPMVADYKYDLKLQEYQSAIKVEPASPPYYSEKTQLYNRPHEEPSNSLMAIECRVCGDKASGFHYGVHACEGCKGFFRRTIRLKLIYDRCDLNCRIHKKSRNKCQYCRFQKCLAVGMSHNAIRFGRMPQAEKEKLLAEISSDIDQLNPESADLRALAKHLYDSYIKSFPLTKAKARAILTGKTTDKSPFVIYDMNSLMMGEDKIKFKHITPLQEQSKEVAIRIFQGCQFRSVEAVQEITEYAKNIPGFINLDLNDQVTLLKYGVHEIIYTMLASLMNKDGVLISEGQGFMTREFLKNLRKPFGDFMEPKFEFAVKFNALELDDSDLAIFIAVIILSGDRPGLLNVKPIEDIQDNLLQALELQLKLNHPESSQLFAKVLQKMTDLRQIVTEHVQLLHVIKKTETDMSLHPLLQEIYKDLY

| SMILES | outcome | AC50 |
| --- | --- | --- |
| CC(=O)O[C@]1(C(C)=O)CC[C@H]2[C@@H]3C=C(Cl)C4=CC(=O)[C@@H]5C[C@@H]5[C@]4(C)[C@H]3CC[C@@]21C | inactive | – |
| CCN(CC)CCOc1ccc(C(=C(Cl)c2ccccc2)c2ccccc2)cc1 | inactive | – |
| Cc1c(C)c2c(c(C)c1O)CCC(C)(COc1ccc(CC3SC(=O)NC3=O)cc1)O2 (centres undefined) | – | 540 nM (active) |
| CC(=O)[C@@]1(O)CC[C@H]2[C@@H]3CCC4=CC(=O)CC[C@]4(C)[C@H]3CC[C@@]21C | inactive | – |

Target: Nuclear receptor subfamily 1 group I member 2 (Mus musculus) (UniProt O54915)
Test: ATG_mPXR_XSP2: Attagene TRANS-FACTORIAL Multi-Species (XSP1) HepG2 Assay for mouse Pregnane X Receptor (PXR) (AID 2283831)
Summary of the method: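 Reporter transcripts measured after 24 h dosing by RT-PCR with 6-FAM labelling, HpaI digestion and capillary electrophoresis. Transiently transfected HepG2 with NR-Gal4 chimeras; increase over DMSO baseline scored.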

Nuclear receptor subfamily 1 group I member 2 (Mus musculus), sequence (O54915 whole entry, looked up): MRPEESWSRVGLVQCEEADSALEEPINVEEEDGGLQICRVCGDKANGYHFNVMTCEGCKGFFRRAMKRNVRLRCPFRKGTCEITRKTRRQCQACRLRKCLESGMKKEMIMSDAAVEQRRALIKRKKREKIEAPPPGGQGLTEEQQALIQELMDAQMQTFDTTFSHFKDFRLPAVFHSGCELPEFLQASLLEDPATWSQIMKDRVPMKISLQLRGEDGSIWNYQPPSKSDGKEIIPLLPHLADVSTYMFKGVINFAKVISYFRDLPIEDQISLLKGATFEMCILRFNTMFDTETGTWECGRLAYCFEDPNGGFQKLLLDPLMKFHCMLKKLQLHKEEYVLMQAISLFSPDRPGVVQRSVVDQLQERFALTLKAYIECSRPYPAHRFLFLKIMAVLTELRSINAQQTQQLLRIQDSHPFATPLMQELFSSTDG

| SMILES | AC50 | outcome |
| --- | --- | --- |
| CC(=O)O[C@]1(C(C)=O)CC[C@H]2[C@@H]3C=C(Cl)C4=CC(=O)[C@@H]5C[C@@H]5[C@]4(C)[C@H]3CC[C@@]21C | 686 nM (active) | – |
| CCN(CC)CCOc1ccc(C(=C(Cl)c2ccccc2)c2ccccc2)cc1 | 2.9 µM (active) and 6.64 µM (active) | – |
| Cc1c(C)c2c(c(C)c1O)CCC(C)(COc1ccc(CC3SC(=O)NC3=O)cc1)O2 (centres undefined) | – | inactive |

Target: zebrafish Thyroid Hormone Receptor alpha (TRa), thraa (gene 30670) (UniProt Q98867)
Test: ATG_zfTRa_XSP2: Attagene TRANS-FACTORIAL Multi-Species (XSP1) HepG2 Assay for zebrafish Thyroid Hormone Receptor alpha (TRa) (AID 2283832);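 note: actives raise zebrafish TRa-Gal4 reporter transcript above DMSO baseline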
Summary of the method: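 Readout is reporter mRNA induction, quantified by RT-PCR and capillary electrophoresis with fluorescent labelling, after 24 h compound exposure of transiently transfected HepG2 cells carrying NR-Gal4 chimera reporters. Activity fitted upward relative to DMSO.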

zebrafish Thyroid Hormone Receptor alpha (TRa), thraa (gene 30670), sequence (Q98867 whole entry, looked up, the tested form may be a part): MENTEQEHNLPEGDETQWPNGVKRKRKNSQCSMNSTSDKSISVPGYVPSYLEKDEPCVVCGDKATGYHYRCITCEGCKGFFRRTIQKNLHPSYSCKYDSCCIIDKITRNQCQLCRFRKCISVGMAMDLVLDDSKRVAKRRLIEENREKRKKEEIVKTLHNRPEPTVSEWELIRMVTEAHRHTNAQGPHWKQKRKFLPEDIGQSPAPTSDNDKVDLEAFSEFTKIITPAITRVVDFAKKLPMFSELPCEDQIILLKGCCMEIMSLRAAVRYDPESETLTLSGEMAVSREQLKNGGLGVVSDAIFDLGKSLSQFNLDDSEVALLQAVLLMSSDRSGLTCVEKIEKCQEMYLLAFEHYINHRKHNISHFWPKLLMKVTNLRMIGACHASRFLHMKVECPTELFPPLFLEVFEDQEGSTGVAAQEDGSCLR

| SMILES | outcome |
| --- | --- |
| CC(=O)O[C@]1(C(C)=O)CC[C@H]2[C@@H]3C=C(Cl)C4=CC(=O)[C@@H]5C[C@@H]5[C@]4(C)[C@H]3CC[C@@]21C | inactive |
| CCN(CC)CCOc1ccc(C(=C(Cl)c2ccccc2)c2ccccc2)cc1 | inactive |
| CC(=O)[C@@]1(O)CC[C@H]2[C@@H]3CCC4=CC(=O)CC[C@]4(C)[C@H]3CC[C@@]21C | inactive |

Test system: zebrafish Peroxisome Proliferator-activated Receptor gamma (PPARg), gene 557037
Test: ATG_zfPPARg_XSP2: Attagene TRANS-FACTORIAL Multi-Species (XSP2) HepG2 Assay for zebrafish Peroxisome Proliferator-activated Receptor gamma (PPARg) (AID 2283833);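 note: reporter mRNA from a zebrafish PPARg GAL4 chimera measured by RT-PCR and capillary electrophoresis; actives increase reporter signal over DMSO so AC50 reflects activation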
Summary of the method: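 After 24 h chemical exposure, RNA from transiently transfected HepG2 (chimeric NR-Gal4 TRANS reporters) was reverse-transcribed, PCR-amplified, 6-FAM-labelled, HpaI-cut and sized by capillary electrophoresis. Induction was scored in the positive direction relative to DMSO.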

| SMILES | outcome |
| --- | --- |
| CC(=O)O[C@]1(C(C)=O)CC[C@H]2[C@@H]3C=C(Cl)C4=CC(=O)[C@@H]5C[C@@H]5[C@]4(C)[C@H]3CC[C@@]21C | inactive |
| CCN(CC)CCOc1ccc(C(=C(Cl)c2ccccc2)c2ccccc2)cc1 | inactive |
| Cc1c(C)c2c(c(C)c1O)CCC(C)(COc1ccc(CC3SC(=O)NC3=O)cc1)O2 (centres undefined) | inactive |

Test system: not listed separately
Test: ATG_M_61_XSP2: Attagene TRANS-FACTORIAL Multi-Species (XSP2) HepG2 Assay for M61 Transcription Factor (Internal Marker) (AID 2283835; active = hit-call score of the fitted dose curve at least 0.9, where 1 is the maximum; inactive = score below 0.9;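 note: reporter mRNA of an internal background marker read by RT-PCR and capillary electrophoresis; active means a rise in signal above the DMSO baseline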)
Summary of the method: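 Transient MRTU transfection of human HepG2; 24 h chemical dosing with 3 nM 6-alpha-fluorotestosterone + 1.5 nM norgestrel added for AR stimulation. RNA isolated, RT, PCR, FAM-labelled, HpaI cut, CE read. Positive direction vs DMSO.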

| SMILES | outcome |
| --- | --- |
| CC(=O)O[C@]1(C(C)=O)CC[C@H]2[C@@H]3C=C(Cl)C4=CC(=O)[C@@H]5C[C@@H]5[C@]4(C)[C@H]3CC[C@@]21C | inactive |
| CCN(CC)CCOc1ccc(C(=C(Cl)c2ccccc2)c2ccccc2)cc1 | inactive |
| Cc1c(C)c2c(c(C)c1O)CCC(C)(COc1ccc(CC3SC(=O)NC3=O)cc1)O2 (centres undefined) | inactive |
